Source: PubChem BioAssay (National Center for Advancing Translational Sciences (NCATS))
Many of the other results were omitted from the sample, so hits are more common in it than they were.
IMPase inh = membrane-permeable compound that blocks inositol monophosphatase; inhibition (IP1 accumulation), % at 46.1 µM; 120,000 tested, under 10 active; P97697; CHO-M1 cells, IP1 accumulation, HTRF TR-FRET ratio; active = well fitted curve in the direction sought with a large enough effect in the signal ratio, not every such curve was filed as active; inconclusive = small, poorly fitted or top-dose-only effect, or a change in a side signal; inactive = no such curve, though single readings can be large or run the other way; the % refers to the signal ratio;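 also: cells stimulated with carbachol in lithium chloride buffer; plate controls were DMSO basal wells for no effect and reference inhibitor wells for full effect; higher means more IMPase inhibition seen as more IP1 and lower FRET ratio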
Target sequence (P97697 whole entry, looked up): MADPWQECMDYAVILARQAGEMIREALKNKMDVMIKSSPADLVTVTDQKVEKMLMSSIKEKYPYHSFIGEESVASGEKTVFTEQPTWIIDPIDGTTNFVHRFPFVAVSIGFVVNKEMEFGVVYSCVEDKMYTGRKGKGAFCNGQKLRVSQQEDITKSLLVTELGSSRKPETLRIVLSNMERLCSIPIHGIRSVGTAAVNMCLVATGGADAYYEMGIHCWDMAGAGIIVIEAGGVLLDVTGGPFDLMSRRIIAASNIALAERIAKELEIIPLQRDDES
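In this qHTS, compounds (final up to 46 uM) act on CHO-M1 cells that are then activated through the M1 receptor with carbachol, in pH 7.4 buffer containing 50 mM LiCl, for 30 min. IP1 accumulation is quantified by the IP-One immunoassay.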
PNC assembly inh = blocks assembly of the perinucleolar compartment. PC3M PTB-GFP, PNC prevalence imaging, 16 h; active compounds read low. activity change (PNC), negative = inhibition, % at 10 µM. 140,000 tested, 3.1% active. AID 2417;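 active = readout at or below -70, meaning at least 70% loss of cells showing the perinucleolar compartment, a nuclear body marking cancer cells; inconclusive = readout between -30 and a set limit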;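 also: plate controls were DMSO wells for no effect and camptothecin positive control wells for full effect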
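Compounds are pinned in duplicate onto adhered PC3M cells stably expressing GFP-tagged PTB and incubated 16 h at 37 C. Cells are then fixed, nuclei stained with Hoechst, and PNC-positive cells counted.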
LMNA splice mod = modulators of lamin A splicing | HeLa LMNA splicing GFP/RFP minigene ratio, 48 h | Potency, µM (highest dose often 46.1 µM), without a hit: at the top dose ratio change, negative = inhibition, hits mostly inhibitors | AID 1487 | 200,000 tested, 0.01% active; active = well fitted inhibition curve with a large enough effect in the signal ratio, with a control signal flat, not every such curve was filed as active; inconclusive = small, poorly fitted or top-dose-only effect, or effect the other way, or a change in a side signal; the % refers to the signal ratio; also: potency is read from the fitted curve at half-maximal effect
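S3 HeLa stable clones carrying a lamin A-EGFP splicing minigene plus DsRed2 were seeded at 600 cells/well in Opti-MEM with 2% FBS, pin-dosed and incubated 48 h at 37°C. Acumen cytometry (488 nm) gave the GFP/RFP total-intensity ratio.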
The depositor's hits bear a star; ? = inconclusive; nt = no result given; [ ] = another dose, or the depositor's remark. Unless noted, % is scaled to controls: 0 for no effect and ±100 for the full control effect.

SMILES	IMPase inh	PNC assembly inh	LMNA splice mod
CC(C)CC(=O)NCC1(N(C)C)CCCCC1	nt	nt	-1%[46 µM]
COc1ccc(-c2cc(C(=O)OC(C)C(=O)Nc3c(C)n(C)n(-c4ccccc4)c3=O)c3ccccc3n2)cc1 (stereo not given)	3	-86*	?
CCN1CCN(C(=O)Nc2cccc(C(F)(F)F)c2)CC1	13	-123*	15%
Cc1ccc(Nc2nnc(SCC(=O)Nc3ccccc3[N+](=O)[O-])s2)cc1	1	-119*	-15%
CN(C)/C=C/C(=O)c1cc(F)cc(C(F)(F)F)c1	nt	nt	-5%[9.22 µM]
O=S(=O)(c1ccc(Cl)cc1)c1ccccn1	-4	-3	2%
CCOc1ccccc1C(=O)Nc1ccsc1C(=O)OC	nt	-110*	?
Cc1cccn2c(=O)cc(CSc3nnc(NC(=O)c4ccc(F)cc4)s3)nc12	nt	nt	-8%[46 µM]
CC(=O)c1sc(N/N=C\c2cccc(Br)c2)nc1C	nt	-85*	-2%
NC(=O)c1cc2ccccc2oc1=NCc1ccccc1	8	40	-4%
O=C(Cn1nc(-c2ccccc2)nc(Cc2ccccc2)c1=O)Nc1ccccc1	nt	nt	13%[46 µM]
CC[C@H](CO)NCCN[C@H](CC)CO	nt	-115*	-7%
O=C(O)c1c(-c2ccccc2)oc2ccc(OCc3c(F)cccc3Cl)cc12	-9	nt	nt
COc1ccc(-c2cn3nc(N4CCC(C(=O)Nc5ccccc5OC)CC4)sc3n2)cc1	nt	nt	-16%[46 µM]
CCC(C)Oc1cccc(C(=O)Nc2ccccc2N2CCOCC2)c1 (stereo not given)	11	-87*	-2%
O=C1N/C(=N\c2ccccn2)SC1Cc1ccc(Cl)cc1 (stereo not given)	nt	nt	21%[46 µM]
CCC(C)(C)n1nnnc1C(c1ccc2ncccc2c1)N1CCCC(C)C1 (stereo not given)	9	161	-1%
O=C(OC(C(=O)NC1CCCCC1)c1ccccc1)c1ccco1 (stereo not given)	2	?	-13%
CN(C)c1ccc(C(=O)c2ccc(N(C)C)c3ccccc23)cc1	0	-103*	?
CCCCS(=O)CC(COC)OC(=O)c1ccccc1 (stereo not given)	nt	nt	-4%[46 µM]
CN(C)S(=O)(=O)c1ccc(C(=O)OCc2ccc(C#N)cc2)cc1	0	?	-3%
Cc1ccc(C(=O)OCC(=O)NC(=O)c2cccn2C)cc1	-6	-81*	4%
Cc1nn(C)cc1CNC(=O)c1cccc(F)c1	nt	-98*	11%
CC1=C(c2ccc(C)cc2)S(=O)(=O)N(Cc2ccc(C(=O)Nc3ccc(C)c(F)c3)cc2)C1=O	nt	nt	-5%[46 µM]
CCOc1ccc(NC(=O)Cn2nnc(-c3ccccc3NC(=O)C3CC3)n2)cc1	8	-6	-3%
SMILES	IMPase inh	PNC assembly inh	LMNA splice mod
NS(=O)(=O)c1ccc2nc(NC(=O)COc3ccc(Cl)cc3Cl)sc2c1	nt	nt	-9%[46 µM]
CCOc1ccc(-n2nnc3c(=O)n(C/C=C/c4ccccc4)cnc32)cc1	1	-89*	-3%
C[C@H](NC(=O)Cn1cncn1)c1ccccc1	10	-100*	-5%
COc1cc(OC)cc(C(=O)Nc2c(F)cccc2F)c1	3	-119*	-8%
COc1ccc(CCNC(=O)C2c3ccccc3C(=O)N2Cc2ccccc2)cc1OC (stereo not given)	nt	nt	12%[46 µM]
O=c1cc(-c2ccccc2)nc2nc(CCc3ccccc3)[nH]n12	4	-107*	-5%
CCCCCCCC[n+]1cccc(C(=O)N(CC)CC)c1	nt	-124*	?
O=C(c1ccc(C(F)(F)F)cc1)N1CCC(=O)N(C(COCc2ccc(C(F)(F)F)cc2)Cc2ccccc2)CC1 (stereo not given)	nt	26	?
CCOc1cc(CNc2ccc(N3CCOCC3)cc2)cc(Br)c1OCC	nt	-113*	?
O=C(CCC1N=C2c3ccccc3N=C(SCc3ccc(F)cc3)N2C1=O)NCc1ccc(F)cc1 (stereo not given)	nt	nt	-16%[46 µM]
CC1CCN(c2oc(-c3cccc4ccccc34)nc2C#N)CC1	?	-100*	-14%
CCCCOc1ccc(CNC(=S)N/N=C/c2ccc(OC)c(OC)c2)cc1	-4	23	?
COc1cc(C2c3c(-c4cc(C)cc(C)c4O)n[nH]c3C(=O)N2CCCO)cc(OC)c1OC (stereo not given)	5	-100*	?
CC1CN(C(=O)N2CCC(C(=O)NCc3cccs3)CC2)c2cc(Cl)ccc2O1 (stereo not given)	nt	nt	-20%[46 µM]
O=C(COC(=O)Cn1cnc2ccccc21)NCCCc1ccccc1	nt	nt	5%[46 µM]
CCc1ccc2[nH]c(=O)c(CN(CCCN3CCOCC3)C(=O)Nc3ccc(F)cc3)cc2c1	7	19	-9%
C=CCSC1=C(C#N)C(c2ccccc2Cl)C(C(=O)c2cccs2)C(O)(C(F)(F)F)N1 (stereo not given)	nt	-1	-26%
Cc1ccc2c(c1)N(S(=O)(=O)c1ccc(F)cc1)C(C(C)(C)C)CO2 (stereo not given)	5	-27	-11%
CC(=O)O[C@H]1C2OC(=O)C(C)=C2[C@@H]2OC(=O)[C@]3(CCC4OC41C)OC23 (stereo not given in full)	nt	-119*	10%
CCN(CC(=O)NCc1ccc(Cl)cc1)Cc1cc(=O)n2ccsc2n1	nt	nt	10%[46 µM]
O=C(O)CCC(=O)N1N=C(c2c(-c3ccccc3)c3cc(Cl)ccc3[nH]c2=O)CC1c1ccco1 (stereo not given)	nt	29	-5%
CCn1c(COc2ccc(C)cc2)nnc1SCC(=O)Nc1ccc(S(N)(=O)=O)cc1	1	-20	9%
O=C(COc1ccccc1-c1ccccc1)N/N=C/c1ccc2ccccc2c1	nt	-116*	?
CC1(C)Cc2c(C#N)c(OCC(=O)c3ccccc3)nc(-c3ccoc3)c2CO1	-9	-22	15%
Cc1cccc2cc(CN(Cc3ccc(F)cc3)Cc3nnnn3C3CCCC3)c(=O)[nH]c12	0	-18	5%
SMILES	IMPase inh	PNC assembly inh	LMNA splice mod
Cc1cccc(NS(=O)(=O)c2cc(C(=O)OCC(=O)Nc3cc(C)on3)ccc2C)c1	-2	?	?
Cc1c(NC(=O)CN2C(=O)NC3(CCCC3)C2=O)c(=O)n(-c2ccccc2)n1C	nt	nt	16%[46 µM]
O=C(NCCc1ccccc1)C1CCC(CNc2c(N3CCCCC3)c(=O)c2=O)CC1 (stereo not given)	nt	63	?
Cc1cccc(N(CC(=O)NCCSCc2ccc(Cl)cc2)S(C)(=O)=O)c1C	-6	nt	nt
COc1ccc(CC(=O)NCc2ccc3c(c2)CCN3C(C)=O)cc1	nt	nt	10%[46 µM]
CC(=O)OCC(=O)c1ccc2ccn(C(C)=O)c2c1	-7	-100*	-2%
Cc1ccc(-c2nc(NCC3CCCO3)sc2C)cc1 (stereo not given)	nt	nt	-6%[46 µM]
CCn1cc(/C=C/C(=O)NCc2c(C)nn(C)c2C)cn1	-1	-16	4%
O=S(=O)(c1ccc(Cl)cc1)n1ccc2cccnc21	0	-100*	2%
Cc1ccc2c(=O)c(C(=O)c3ccccc3)cn(CC(=O)Nc3ccc(C)c(Cl)c3)c2n1	nt	nt	21%[46 µM]
CC1(C)Cc2c(c(N3CCOCC3)nc3sc4c(NCc5ccccc5)nnnc4c23)CS1	1	20	5%
CC[C@@H]1CN2CCc3cc(OC)c(OC)cc3[C@H]2C[C@@H]1C[C@@H]1NCCc2cc(OC)c(OC)cc21	3	nt	nt
